Bioassay records (PubChem BioAssay)
A selection: hits, their analogues and other compounds. The true share with any hit is near 11%.
NIH3T3 tox: cytotoxic compounds in NIH 3T3 cells | NIH 3T3 viability, CellTiter-Glo ATP luminescence, 48-72 h | Potency, µM (top dose mostly 96.7 µM), for the others: at the top dose activity change, negative = cytotoxicity, most hits filed as inhibitors | actives 4.3% (n = 94,000) | AID 1345082; further: nearly all actives have a fitted effect of over 55% in size
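NIH 3T3 cells at 400 cells/well received 23 nL of compound by pintool and were incubated 48 or 72 h at 37 °C. Viability was read as ATP-coupled CellTiter-Glo luminescence.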
FLuc inh: inhibitors of firefly (Photinus pyralis) luciferase; purified P. pyralis luciferase, luminescence, biochemical; Potency, µM (doses to about 115 µM), actives largely listed as inhibitors; actives 2.5% (n = 76,000); further: nearly all actives have a fitted effect of over 65% in size
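Cell-free enzyme assay, 10nM P. pyralis luciferase, luciferin and ATP each at 10uM. Inhibition profiled over a 6-point titration, read as luminescence.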
hNpr1 antagonist: antagonists of human natriuretic peptide receptor Npr1; P16066; HEK293 hNpr1 GloSensor cGMP, ANP-stimulated luminescence; Potency, µM (titrated, usually from 46.3 µM), for inactives: at the highest dose activity change, negative = inhibition, hits mostly inhibitors; actives 1.6% (n = 76,000); AID 1347048; calls by dose curve; further: nearly all actives have a fitted effect of over 60% in size
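Compound pre-incubated 30 min at room temperature on GloSensor-loaded HEK293 cells stably carrying hNpr1 and the pGS-40F cGMP biosensor. Stimulation uses hNppA at 0.1 nM final; luminescence is taken at baseline and 20 min post-agonist.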
HEK293 tox: kills HEK 293 cells; AID 1345083; Potency, µM (top dose mostly 115 µM), inactives show at the top dose activity change, negative = cytotoxicity, usual class: inhibitors; HEK 293 viability, ATP luminescence (CellTiter-Glo), 48-72 h; actives 6.6% (n = 94,000); further: nearly all actives have a fitted effect of over 60% in size
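qHTS cytotoxicity; HEK 293, 250 cells/well; compound pinned; 48 or 72 hr, 37 degree Celsius, 5% CO2, 95% humidity; CellTiter-Glo, 10 min RT; luminescence (ATP).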
The depositor's hits bear a star; i = inactive; ? = inconclusive; / = not tested or not shown; ! = a repeat was not active; [ ] = another dose, or the depositor's remark. Unless noted, the call rests on the fitted dose curve; in most records, active means well fitted curve in the direction sought with a large enough effect; inconclusive means small, poorly fitted or top-dose-only effect, or another doubt; inactive means no such curve, though single readings can be large; an effect the other way counts as inactive or inconclusive. On the % scale 0 is the no-effect control and ±100 the full control effect; potency means the concentration at half of the fitted maximal effect.

SMILES	NIH3T3 tox	FLuc inh	hNpr1 antagonist	HEK293 tox
COCCNC(=O)c1nc(-c2ccc(Cl)cc2)c2ccccn12	79.4µM*	i	-0.7%[70.6 µM]	?
CC(C)CN1C(=O)C(C)(C)[S+](=O)([O-])[C@H]2CN(c3ccc(Oc4ccccc4)cc3)C[C@@H]21	?	i	1.8%	?
CO[C@H]1C[C@@H](O)C12CCN(C(=O)c1oc(COc3ccccc3)cc1C)CC2	?	i	2.6%	-23.9%
CC1=C[C@@H](CC#N)[C@H](C(C)C)C[C@H]1CC(=O)NCc1ccc(F)cc1	?	i	1.4%[70.6 µM]	89.1µM*
CN1C(=O)C2(CCN(C(=O)c3ccc(C(F)(F)F)cc3)C2)c2ccccc21 (centres undefined)	-23.4%	i	27.3%	?
Cc1ccc(CN2CC[C@H](c3nc4cc(C)ccc4o3)C2)cc1	?	44.7µM*	0.0%[70.6 µM]	?
CCOc1ccc2c(n1)CCN(C(=O)Cc1cccc(OC)c1)C2	-20.3%	i	0.4%	0.8%
O=C(NCc1cccc(F)c1)c1nc2c(o1)CCN(Cc1cccc(F)c1F)CC2	44.7µM*	i	?	50.1µM*
CCN(C(=O)CN1C(=O)C(c2ccccc2)=NC12CCCCC2)c1cccc(C)c1	?	i	-6.3%	39.8µM*
CC(C)c1ccc(CC(=O)N2CCCc3ncc(C(=O)NCCN(C)C)cc32)cc1	100µM*	i	4.6%[70.6 µM]	?
CC(C)(C)c1ccc(-c2cc(C[C@H]3CNCC[C@H]3CC(=O)N3CCC(Cc4ccccc4)CC3)no2)cc1	-5.1%	i	4.1%	-9.0%
Cc1nc(CN2CC3(CCN(C)C3)c3cc(C(=O)NCc4ccccc4)ccc32)cs1 (centres undefined)	?	i	-7.3%[70.6 µM]	112µM*
COc1ccccc1CN(Cc1ccccc1C)C(=O)[C@H]1CCC[C@H](O)C1	-19.6%	i	2.4%	22.4µM*
Cc1ccc(C2Cn3nnc(C(=O)N4CCC(C(=O)NCc5cccc(Cl)c5)CC4)c3CO2)cc1 (centres undefined)	-21.8%	22.4µM*	-7.1%	-16.4%
O=[S+]([O-])(c1cccc(C(F)(F)F)c1)N1CCCN(c2ccnc3ccnn23)CC1	?	/	/	44.7µM*
Cc1ccc(NC(=O)C2CCN(C(=O)c3ncn4c3COC(c3ccc(F)cc3)C4)CC2)cc1C (centres undefined)	i	35.5µM*	0.7%	12.5%
O=C(NC1CC1)c1ccc2oc(-c3ccncc3Cl)nc2c1	-24.7%[138 µM]	/	/	-34.6%[172 µM]
NC(=O)NCC(=O)N1CCCC(Nc2ccc3c(c2)OCCO3)C1 (centres undefined)	-17.1%	i	-0.8%	-11.2%
O=C(O)COc1ccc(-c2nccc3c2C(=O)N(Cc2c[nH]c4ccccc24)CC(COc2cccc(N4CCOCC4)c2)O3)cc1 (centres undefined)	?	i	8.5%	-1.5%
CNC(=O)c1cc(C2CC2)nc2c1c(C1CCCN(C(=O)c3ccc(Cl)nc3)C1)nn2C (centres undefined)	?	/	/	-28.1%
O=C(N[C@@H]1CCOC[C@H]1Oc1cccc(F)c1)c1cnc2c(c1)CCC2	i	i	-3.3%	i
O=C(NCc1ccc(F)cc1)c1ccc2oc(-c3ccnc(Cl)c3)nc2c1	-13.8%	/	/	-15.6%
O=C(C1CCCC1)N1CCC2(C1)C(=O)N(CCc1ccccc1)c1ccccc12 (centres undefined)	?	i	-2.8%	39.8µM*!
O=C1Nc2ccccc2CC12CCN(Cc1ccc(Cl)cc1)CC2	?	/	/	89.1µM*
CCOC(=O)C[C@@H]1C[C@@H](C(C)C)[C@H](CNS(=O)(=O)c2ccccc2)C=C1C	?	i	?	63.1µM*
CN1C[C@@H](NC(=O)Nc2ccc(F)cc2F)C[C@H]1c1nc(-c2ccc(Cl)cc2)no1	-18.2%[174 µM]	70.8µM*	?	?
COc1ccc(CN2CCOC[C@H]2c2ncc(-c3ccc(OC)cc3)[nH]2)cc1	?	i	-5.5%[70.6 µM]	89.1µM*
COc1ccc(-n2c(=O)c(C(=O)N(C)C)nc3cccnc32)cc1	i	/	/	4.5%[172 µM]
O=C(Nc1ccc(Oc2ccccc2)cc1)O[C@@H]1CO[C@H]2[C@@H]1OC[C@@H]2NC(=O)c1ccccn1	?	?	11.2µM*	?
